The structures appear in SMILES notation. About 83,000 compounds went through this panel and 20% of them were active in at least one assay; those are over-represented in the sample as a whole.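 A percent growth of 40 corresponds to 60% growth inhibition; 0 means no net growth; -100 means all cells died. Active threshold: below 10.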 A number with no mark means an inactive call. The source made the active and inactive calls.

The test system of one experiment is SK-OV-3 ovarian. Put plainly: NCI-60 one-dose screen, 48 h (100 = growth as untreated, 0 = no growth, -100 = all killed). The note with it: 10 µM unless noted.
As to `O=C(c1ccccc1)c1c(/C=C/c2ccc(Cl)cc2)nc2ccccc2c1/C=C/c1cccs1`, the growth is 97.2%.
On the same count and under the same terms, the same measure for `CC(=O)n1c(-c2ccc(Cl)cc2)nc2c(c1=O)C(c1ccc(Cl)cc1)c1sc3c(Cl)cccc3c1O2` (stereo not drawn): -2.53% (active); for `CN1CCN(CCCOc2ccc3nc(Nc4ccc(F)c(F)c4)ccc3c2)CC1`: 49.6%; for `CS(=O)c1cccc(-c2ccc3nc(N)n(-c4ccc(C(F)(F)F)cc4)c(=O)c3c2)c1` (stereo not drawn): 102%.
Same read-out and setting: next, `COc1ccc2[nH]c(O)c(/C=c3/cc4c(c(-c5ccc(F)c(OC)c5)n3)=Nc3ccccc3-4)c2c1`: 107%; `CC(=O)C(C)Cc1cc2c(cc1C)C(C)(C)CCC2(C)C` (stereo not drawn): 85.7%.
`COc1cc(/C=C2\C(=O)ON=C2C)cc(OC)c1OC`: the growth was 98.9%.
With `CCCCn1c(=O)c2c(nc3n2CCCN3CCc2ccc(OCC(=O)NCCN(CC)CC)cc2)n(CCCC)c1=O`, the growth was 51.8%.
As to `COc1cc2c(cc1-c1c(C)noc1C)ncc1nc(C3CCC(F)(F)CC3)n(C3CCC(OC(F)F)CC3)c12` (stereo not drawn), the growth was 17.6%.
Same read-out and setting: the same measure for `CCN(CCNc1ccc(C)c2sc3ccccc3c(=O)c12)CC(C)(C)O`: 76.3%; for `CCCCCCCCCCCCCCCCCCOc1ccccc1CC(=O)OCCC[N+](C)(C)C`: 94.2%.
Still for that read-out and setting: the same measure for `COc1ccc(C(=NN=C(N)N)c2ccc(OC)cc2)cc1`: 11%.
With `Cc1c(C(=O)N[C@@H](Cc2ccccc2)C(=O)C(=O)NCCc2ccccc2)[nH]c2ccccc2c1=O`, the growth is 107%.
With `CC1(c2ccccc2)NC(=O)N(NC(=O)CSc2nc(-c3cccs3)nc3ccccc23)C1=O` (stereo not drawn), the growth was 124%.
For the compound `CCN(CC)Cc1cccc(C(=O)OC)c1`, the growth was 89.4%.
On the same count and under the same terms, next, `CCCCc1ccc(Nc2ccc(Nc3ccc(CCCC)cc3S(=O)(=O)O)c3c2C(=O)c2ccccc2C3=O)c(S(=O)(=O)O)c1`: 91.5%.
On the same count and under the same terms, the same measure for `O=C(Nc1ccc(Cl)cc1)Nc1ccc(Cl)c(C(F)(F)F)c1`: -27.1% (active); for `COc1ccc(-c2nc3c(N)c(CO)c(C)nc3o2)cc1`: 106%.
On to `c1ccc(Nc2nc(-c3ccccn3)cs2)nc1`, for which the growth was 29.5%.
The same measure, in the same setting: the same measure for `Cc1ccc(S(=O)(=O)Oc2cc(OS(=O)(=O)c3ccc(C)cc3)cc(OS(=O)(=O)c3ccc(C)cc3)c2)cc1`: 101%.
For `COc1ccc(NC(=O)c2nc(-c3cc(OC)c(OC)c(OC)c3)n(-c3cccc4ccccc34)n2)cc1OC`, the growth is 38.3%.
For the compound `COc1ccc(C2C(c3nn[nH]n3)=C(N)Oc3c2ccc2ccccc32)cc1` (stereo not drawn), the growth was 79.5%.

Another experiment relates to IGROV1 ovarian. Described as above. Particulars: 10 µM unless noted.
`C=CCn1c(C)nc2cc(Nc3nc(N4CCCC4)nc4ccccc34)ccc21`: the growth is 95.4%.
Still for that read-out and setting: the same measure for `Cc1ccc(/C=C/c2c(C(=O)/C=C/c3ccc(Cl)cc3)c(C)nc3ccccc23)cc1`: 1.39% (active); for `COc1cc(/C=C/C(=O)c2cccc(-n3cc(-c4ccccc4)[nH]c3=O)c2)ccc1O`: 2.96% (active); for `C=CCOC1=CC(=O)c2ccccc2C1=O`: 85.5%.
As to `Cn1cc(-c2csc(-c3ccccc3)n2)c2cccnc21`, the growth was -20.7% [100 µM] (active).
On to `c1ccc(-c2nc([P+](c3ccccc3)(c3ccccc3)c3ccccc3)c(N3CCOCC3)o2)cc1`, for which the growth is 16.7%.
The same measure, in the same setting: next, `COc1ccc(C2c3ccc4ccccc4c3Oc3nc(C)[nH]c(=O)c32)cc1` (stereo not drawn): 95.8%; `CN(C)c1ccc(-c2ccc3[nH]c(=O)nc(-c4ccccc4)c3c2)cn1`: 49.7%; `O=C1/C(=C\c2c[nH]c3ccccc23)c2ccccc2N1c1c(Cl)cccc1Cl`: 23.9%.
On the same count and under the same terms, next, `Cc1cc(/C=C\c2ccc3ccccc3[n+]2C)c(O)c2ncccc12`: -1.34% (active).
Consider `O=C1N=c2cc3c(cc2=C/C1=C/c1sc(=S)n(CCc2ccc(O)cc2)c1O)OCCO3`, for which the growth was 49%.
As to `N#Cc1nc(C#N)c(Sc2ccccc2)c(Sc2ccccc2)c1Sc1ccccc1`, the growth is -67.9% (active).
For the compound `Cc1cc(NCCCCNc2ccnc3cc(Cl)ccc23)nc(Nc2ccc(C(=O)N3CCCC3)cc2)n1`, the growth was 81.9%.
Take `CC(C)CCC[C@@H](C)[C@H]1CC[C@H]2[C@@H](Nc3ccc(O)cc3)CCC[C@]12C`: the growth was 38.8%.
On to `O=C(c1ccccc1)c1c(/C=C/c2ccc(Cl)cc2)nc2ccccc2c1/C=C/c1cccs1`, for which the growth is 94.1%.
With `CC(=O)n1c(-c2ccc(Cl)cc2)nc2c(c1=O)C(c1ccc(Cl)cc1)c1sc3c(Cl)cccc3c1O2` (stereo not drawn), the growth is 13.2%.
Same read-out and setting: the same measure for `CN1CCN(CCCOc2ccc3nc(Nc4ccc(F)c(F)c4)ccc3c2)CC1`: 58.9%; for `CS(=O)c1cccc(-c2ccc3nc(N)n(-c4ccc(C(F)(F)F)cc4)c(=O)c3c2)c1` (stereo not drawn): 102%.
With `COc1ccc2[nH]c(O)c(/C=c3/cc4c(c(-c5ccc(F)c(OC)c5)n3)=Nc3ccccc3-4)c2c1`, the growth is 84.6%.
Still for that read-out and setting: the same measure for `CC(=O)C(C)Cc1cc2c(cc1C)C(C)(C)CCC2(C)C` (stereo not drawn): 114%; for `COc1cc(/C=C2\C(=O)ON=C2C)cc(OC)c1OC`: 101%; for `CCCCn1c(=O)c2c(nc3n2CCCN3CCc2ccc(OCC(=O)NCCN(CC)CC)cc2)n(CCCC)c1=O`: 59.3%.
For `COc1cc2c(cc1-c1c(C)noc1C)ncc1nc(C3CCC(F)(F)CC3)n(C3CCC(OC(F)F)CC3)c12` (stereo not drawn), the growth was 70.1%.
On to `CCN(CCNc1ccc(C)c2sc3ccccc3c(=O)c12)CC(C)(C)O`, for which the growth is 79.4%.
On to `CCCCCCCCCCCCCCCCCCOc1ccccc1CC(=O)OCCC[N+](C)(C)C`, for which the growth was -15.2% (active).
Take `COc1ccc(C(=NN=C(N)N)c2ccc(OC)cc2)cc1`: the growth is 36.3%.
Regarding `Cc1c(C(=O)N[C@@H](Cc2ccccc2)C(=O)C(=O)NCCc2ccccc2)[nH]c2ccccc2c1=O`, the growth is 95.3%.
On the same count and under the same terms, next, `CC1(c2ccccc2)NC(=O)N(NC(=O)CSc2nc(-c3cccs3)nc3ccccc23)C1=O` (stereo not drawn): 88.6%; `CCN(CC)Cc1cccc(C(=O)OC)c1`: 102%.
On the same count and under the same terms, the same measure for `CCCCc1ccc(Nc2ccc(Nc3ccc(CCCC)cc3S(=O)(=O)O)c3c2C(=O)c2ccccc2C3=O)c(S(=O)(=O)O)c1`: -16.9% (active).
Same read-out and setting: the same measure for `O=C(Nc1ccc(Cl)cc1)Nc1ccc(Cl)c(C(F)(F)F)c1`: 29.8%; for `COc1cc(/C=N/Nc2ncc(-c3cc4cc5c(cc4o3)OCO5)s2)cc(OC)c1OC`: 66.7%; for `COc1ccc(-c2nc3c(N)c(CO)c(C)nc3o2)cc1`: 86.9%.
In the case of `c1ccc(Nc2nc(-c3ccccn3)cs2)nc1`, the growth is 9.37% (active).
In the case of `COc1ccc(NC(=O)c2nc(-c3cc(OC)c(OC)c(OC)c3)n(-c3cccc4ccccc34)n2)cc1OC`, the growth is 22.9%.
With `COc1ccc(C2C(c3nn[nH]n3)=C(N)Oc3c2ccc2ccccc32)cc1` (stereo not drawn), the growth was 53.6%.

For the origin of these results see PubChem BioAssay (NCI).
